# Results taken from PubChem BioAssay AID1159580 (chemical genetic matrix, 2015).
# About 2,000 (36%) of roughly 5,500 compounds were called active. Inconclusive results (about 18%) are left out. This is one part of the list. Values without a mark were called inactive. No stated cut-off is given here; in the data, active means normalized growth mostly below about 0.91 (no sharp cut-off); inconclusive means no clear call, values can overlap the other calls; inactive means mostly above about 0.92.
# Experiment: chemical genetic growth profiling, strain panel (AID 1159580);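 further: tested at 20 µM; growth read once vehicle control cultures reached saturation at 30 °C; 1 = growth at the plate median or of vehicle wells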
# Conditions: S. cerevisiae deletion strains, growth OD
smiles,measurement,setting,value
CC(C)(C)C(=O)C(Oc1ccc(Cl)cc1)n1cncn1 (stereo not given),normalized growth,"locus YAL021C, strain ccr4, stronger effect = lower value",0.639 (active)
same,normalized growth,"locus YAL026C, strain drs2, stronger effect = lower value",0.081 (active)
same,normalized growth,"locus YAL030W, strain snc1, stronger effect = lower value",0.133 (active)
same,normalized growth,"locus YBL061C, strain skt5, stronger effect = lower value",0.136 (active)
same,normalized growth,"locus YBR009C, strain hhf1, stronger effect = lower value",0.133 (active)
same,normalized growth,"locus YBR023C, strain chs3, stronger effect = lower value",0.131 (active)
same,normalized growth,"locus YBR171W, strain sec66, stronger effect = lower value",0.591 (active)
same,normalized growth,"locus YBR231C, strain swc5, stronger effect = lower value",0.119 (active)
same,normalized growth,"locus YBR279W, strain paf1, stronger effect = lower value",0.198 (active)
same,normalized growth,"locus YCL011C, strain gbp2, stronger effect = lower value",0.124 (active)
same,normalized growth,"locus YCL016C, strain dcc1, stronger effect = lower value",0.129 (active)
same,normalized growth,"locus YCL061C, strain MRC1, stronger effect = lower value",0.203 (active)
same,normalized growth,"locus YCL069W, strain vba3, stronger effect = lower value",0.106 (active)
same,normalized growth,"locus YCR088W, strain abp1, stronger effect = lower value",0.25 (active)
same,normalized growth,"locus YDL005C, strain med2, stronger effect = lower value",0.565 (active)
same,normalized growth,"locus YDL040C, strain nat1, stronger effect = lower value",0.272 (active)
same,normalized growth,"locus YDR001C, strain nth1, stronger effect = lower value",0.221 (active)
same,normalized growth,"locus YDR069C, strain doa4, stronger effect = lower value",0.655 (active)
same,normalized growth,"locus YDR137W, strain rgp1, stronger effect = lower value",0.779 (active)
same,normalized growth,"locus YDR159W, strain sac3, stronger effect = lower value",0.171 (active)
same,normalized growth,"locus YDR195W, strain ref2",0.573 (active)
same,normalized growth,"locus YDR297W, strain sur2, stronger effect = lower value",0.19 (active)
same,normalized growth,"locus YDR334W, strain swr1, stronger effect = lower value",0.141 (active)
same,normalized growth,"locus YDR335W, strain msn5, stronger effect = lower value",0.223 (active)
same,normalized growth,"locus YDR392W, strain spt3, stronger effect = lower value",0.104 (active)
same,normalized growth,"locus YEL003W, strain gim4, stronger effect = lower value",0.154 (active)
same,normalized growth,"locus YEL037C, strain rad23, stronger effect = lower value",0.268 (active)
same,normalized growth,"locus YEL061C, strain CIN8 (second series), stronger effect = lower value",0.139 (active)
same,normalized growth,"locus YER015W, strain faa2, stronger effect = lower value",0.201 (active)
same,normalized growth,"locus YER016W, strain bim1, stronger effect = lower value",0.187 (active)
same,normalized growth,"locus YER111C, strain swi4, stronger effect = lower value",0.758 (active)
same,normalized growth,"locus YER155C, strain BEM2 (second series), stronger effect = lower value",0.746 (active)
same,normalized growth,"locus YFR010W, strain ubp6, stronger effect = lower value",0.558 (active)
same,normalized growth,"locus YGL167C, strain pmr1, stronger effect = lower value",0.923
same,normalized growth,"locus YGL173C, strain kem1, stronger effect = lower value",0.701 (active)
same,normalized growth,"locus YGL227W, strain vid30, stronger effect = lower value",0.158 (active)
same,normalized growth,"locus YGL240W, strain doc1, stronger effect = lower value",0.714 (active)
same,normalized growth,"locus YGL253W, strain hxk2, stronger effect = lower value",0.0776 (active)
same,normalized growth,"locus YHR013C, strain ard1, stronger effect = lower value",0.162 (active)
same,normalized growth,"locus YHR027C, strain rpn1, stronger effect = lower value",0.337 (active)
same,normalized growth,"locus YHR030C, strain SLT2, stronger effect = lower value",0.113 (active)
same,normalized growth,"locus YHR079C, strain IRE1, stronger effect = lower value",0.264 (active)
same,normalized growth,"locus YHR142W, strain chs7, stronger effect = lower value",0.107 (active)
same,normalized growth,"locus YJL092W, strain hpr5, stronger effect = lower value",0.177 (active)
same,normalized growth,"locus YJL095W, strain BCK1 (second series), stronger effect = lower value",0.0779 (active)
same,normalized growth,"locus YJL095W, strain BCK1, stronger effect = lower value",0.129 (active)
same,normalized growth,"locus YJL115W, strain asf1, stronger effect = lower value",0.396 (active)
same,normalized growth,"locus YJL129C, strain trk1, stronger effect = lower value",0.183 (active)
same,normalized growth,"locus YJL154C, strain vps35, stronger effect = lower value",0.409 (active)
same,normalized growth,"locus YJL164C, strain tpk1, stronger effect = lower value",0.11 (active)
same,normalized growth,"locus YJL166W, strain qcr8, stronger effect = lower value",0.109 (active)
same,normalized growth,"locus YJL187C, strain SWE1, stronger effect = lower value",0.135 (active)
same,normalized growth,"locus YJR066W, strain TOR1, stronger effect = lower value",0.14 (active)
same,normalized growth,"locus YKL160W, strain elf1, stronger effect = lower value",0.112 (active)
same,normalized growth,"locus YKR026C, strain gcn3, stronger effect = lower value",0.47 (active)
same,normalized growth,"locus YKR091W, strain srl3, stronger effect = lower value",0.247 (active)
same,normalized growth,"locus YLL001W, strain dnm1, stronger effect = lower value",0.168 (active)
same,normalized growth,"locus YLL026W, stronger effect = lower value",0.0984 (active)
same,normalized growth,"locus YLL041C, strain sdh2, stronger effect = lower value",0.159 (active)
same,normalized growth,"locus YLR027C, strain aat2, stronger effect = lower value",0.115 (active)
same,normalized growth,"locus YLR113W, strain HOG1, stronger effect = lower value",0.308 (active)
same,normalized growth,"locus YLR221C, strain rsa3, stronger effect = lower value",0.118 (active)
same,normalized growth,"locus YLR258W, strain gsy2, stronger effect = lower value",0.133 (active)
same,normalized growth,"locus YLR262C, strain YPT6 (second series), stronger effect = lower value",0.66 (active)
same,normalized growth,"locus YLR320W, strain mms22, stronger effect = lower value",0.125 (active)
same,normalized growth,"locus YLR342W, strain FKS1, stronger effect = lower value",0.155 (active)
same,normalized growth,"locus YLR357W, strain rsc2, stronger effect = lower value",0.513 (active)
same,normalized growth,"locus YLR370C, strain arc18, stronger effect = lower value",0.184 (active)
same,normalized growth,"locus YLR384C, strain iki3, stronger effect = lower value",0.672 (active)
same,normalized growth,"locus YML120C, strain ndi1, stronger effect = lower value",0.153 (active)
same,normalized growth,"locus YMR058W, strain fet3, stronger effect = lower value",0.184 (active)
same,normalized growth,"locus YMR125W, strain sto1, stronger effect = lower value",0.147 (active)
same,normalized growth,"locus YMR129W, stronger effect = lower value",0.161 (active)
same,normalized growth,"locus YMR205C, strain PFK2, stronger effect = lower value",0.172 (active)
same,normalized growth,"locus YMR231W, strain pep5, stronger effect = lower value",0.805 (active)
same,normalized growth,"locus YNL071W, strain lat1, stronger effect = lower value",0.0893 (active)
same,normalized growth,"locus YNL183C, strain NPR1, stronger effect = lower value",0.178 (active)
same,normalized growth,"locus YNL209W, strain ssb2, stronger effect = lower value",0.394 (active)
same,normalized growth,"locus YNL248C, strain rpa49, stronger effect = lower value",0.142 (active)
same,normalized growth,"locus YNL322C, strain KRE1 (second series), stronger effect = lower value",0.228 (active)
same,normalized growth,"locus YNR049C, strain mso1, stronger effect = lower value",0.159 (active)
same,normalized growth,"locus YOR001W, strain rrp6, stronger effect = lower value",0.181 (active)
same,normalized growth,"locus YOR070C, strain gyp1, stronger effect = lower value",0.0975 (active)
same,normalized growth,"locus YOR080W, strain dia2, stronger effect = lower value",0.259 (active)
same,normalized growth,"locus YOR083W, strain WHI5, stronger effect = lower value",0.257 (active)
same,normalized growth,"locus YOR106W, strain vam3, stronger effect = lower value",0.211 (active)
same,normalized growth,"locus YOR231W, strain MKK1, stronger effect = lower value",0.273 (active)
same,normalized growth,"locus YOR265W, strain rbl2, stronger effect = lower value",0.164 (active)
same,normalized growth,"locus YOR270C, strain vph1, stronger effect = lower value",0.123 (active)
same,normalized growth,"locus YOR290C, strain snf2, stronger effect = lower value",0.153 (active)
same,normalized growth,"locus YPL051W, strain arl3, stronger effect = lower value",0.357 (active)
same,normalized growth,"locus YPL078C, strain atp4, stronger effect = lower value",0.203 (active)
same,normalized growth,"locus YPL106C, strain sse1, stronger effect = lower value",0.156 (active)
same,normalized growth,"locus YPL240C, strain hsp82, stronger effect = lower value",0.166 (active)
same,normalized growth,"locus YPL256C, strain CLN2, stronger effect = lower value",0.357 (active)
